What was measured:
Assay in all cases: PBM binding z-score (relative to random genomic background probes); higher = stronger binding; sequences stand for … in GC…GCGATTGACAGCGTAGAATGAAGG
[1] = test system: PPARg:RXRa DBDmut IVT, anti-RXR (DBD mutation: RXRa K156A/R161A, NR concentration 270 nM, RXRa partner concentration 90 nM)
Procedure, shortened: (§1)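 Custom Agilent 4×180K protein-binding microarrays carried double-stranded probes. Their 34-nt variable regions held direct-repeat seeds, single-nucleotide variants, half-site ablations and random human genomic background sequences. Arrays were incubated 1 h with ligand-free nuclear receptor dimers in PBS pH 7.4, 2% milk, 0.02% Triton X-100, 1 mM DTT, 0.2 mg/mL BSA and 0.4 mg/ml salmon testes DNA. Antibodies against each partner (one per run) detected binding, and scanned fluorescence was regression-normalized. Binding z-scores use random background probes as reference.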

[2] = test system: PPARg:RXRa IVT, anti-PPARg (NR concentration 270 nM, RXRa partner concentration 90 nM)
Procedure, shortened: as §1

[3] = test system: PPARg homodimer (NR concentration 180 nM)
Procedure, shortened: as §1

[4] = test system: PXR:RXRa (NR concentration 270 nM, RXRa partner concentration 90 nM)
Procedure, shortened: as §1

[5] = test system: PXR homodimer (NR concentration 270 nM)
Procedure, shortened: as §1

[6] = test system: RARa:RXR (NR concentration 270 nM, RXRa partner concentration 90 nM)
Procedure, shortened: as §1

[7] = test system: RARa homodimer (NR concentration 270 nM)
Procedure, shortened: as §1

[8] = test system: RARb:RXRa (NR concentration 270 nM, RXRa partner concentration 90 nM)
Procedure, shortened: as §1

[9] = test system: RARb homodimer (NR concentration 270 nM)
Procedure, shortened: as §1

[10] = test system: RARg:RXRa (NR concentration 270 nM, RXRa partner concentration 90 nM)
Procedure, shortened: as §1

[11] = test system: RARg homodimer (NR concentration 270 nM)
Procedure, shortened: as §1

[12] = test system: RXRa DBDmut IVT, anti-RXR (DBD mutation: RXRa K156A/R161A, NR concentration 90 nM)
Procedure, shortened: as §1

[13] = test system: RXRa homodimer (NR concentration 180 nM)
Procedure, shortened: as §1

[14] = test system: THRa:RXRa (NR concentration 90 nM, RXRa partner concentration 90 nM)
Procedure, shortened: as §1

[15] = test system: THRa homodimer (NR concentration 90 nM)
Procedure, shortened: as §1

[16] = test system: VDR homodimer (NR concentration 270 nM)
Procedure, shortened: as §1

Sequence	PBM binding z-score [1]	PBM binding z-score [2]	PBM binding z-score [3]	PBM binding z-score [4]	PBM binding z-score [5]	PBM binding z-score [6]	PBM binding z-score [7]	PBM binding z-score [8]	PBM binding z-score [9]	PBM binding z-score [10]	PBM binding z-score [11]	PBM binding z-score [12]	PBM binding z-score [13]	PBM binding z-score [14]	PBM binding z-score [15]	PBM binding z-score [16]
CTATGTAGGGTAAGGGGGTCATTCAGTTTGAAAG	7.14	7.72	4.11	5.91	11.1	5.58	1.26	3.72	4.04	5	3.92	2.91	5.44	3.99	2.95	6.62
CTATGTAGGTTATGGGGGTCATTCAGTTTGAAAG	7.32	7.49	4.13	6.22	12.9	6.28	1.72	3.67	4.1	5.57	4.08	2.33	6.38	3.9	2.67	6.69
TTGAGTAGGTTACGGGGGCATTCAGGGATGAAGA	6.29	6.86	5.24	3.31	3.21	3.81	2.56	2.9	2.59	3.71	3.05	2.36	3.3	3.83	2.02	4.22
CCGAGTAGGTTACGAGGGTGCATTCAGTGCGAAT	4.66	3.87	0.357	4.47	4.3	0.897	-0.753	1.13	0.573	0.908	0.734	0.804	1.18	1.71	-0.985	3.12
CTATGTAGGTTAAGGGGGACATTCAGTTTGAAAG	7.33	7.62	2.11	2.48	5.75	1.65	1.11	2.1	1.99	1.81	1.7	1.47	1.39	2.23	1.37	2.64
CCGAGTAGGTTACGAGGGAGCATTCAGTGCGAAT	4.73	3.51	0.106	0.602	0.000491	0.506	-0.145	0.887	0.337	0.625	0.53	0.00513	0.6	0.829	-0.661	-0.171
TCGAGTAGGTTTCGGGGGCATTCAGGGATGAAGA	2.63	3.84	1.79	2.62	2.07	2.22	0.713	1.67	1.5	2.01	1.38	1.48	1.5	3.54	1.69	3.56
CTATGTAGGTTAAGGGGGTCATTCAATTTGAAAG	7.02	7.79	5.83	5.67	3.88	5.82	1.49	3.55	3.69	4.93	3.88	2.02	5.5	3.97	1.83	5.01
TCGAGTAGGTTACGGGGGGATTCAGGGATGAAGA	4.94	5.45	3.89	3.86	2.74	3.13	2.04	2.8	1.73	2.76	2.33	2.47	2.04	3.42	1.85	2.02
CCGAGTAGGGTACGAGGGGGCATTCAGTGCGAAT	2.87	3.56	0.861	3.15	3.37	1.71	-0.0964	1.36	1.62	1.87	1.59	1.73	1.03	2.64	0.475	4.03
TCGAGAAGGTTACGGGGGCATTCAGGGATGAAGA	3.48	4.73	1.82	3.71	1.24	3.78	0.65	3.65	3.05	4.33	3.04	2.36	4.23	4.21	1.42	3.33
CCGAGTGGGTTACGAGGGGGCATTCAGTGCGAAT	3.36	3.81	1.4	4.8	5.23	2.53	-0.433	1.65	1.94	2.95	2.18	1.09	1.75	3.72	0.652	3.43
CCGAGTAGGTTACGATGGGGCATTCAGTGCGAAT	4.25	3.03	-0.0463	0.69	0.101	0.251	-0.659	1.03	0.657	0.828	0.851	0.0778	0.63	1.08	-0.789	0.231
TCGAGTAGGTTACGGGGGCATTCCGGGATGAAGA	4.92	5.8	1.57	3.08	1.1	3.14	0.0892	2.51	2.02	3.36	2.56	1.49	2.87	3.7	0.954	2.67
CTATGTCGGTTAAGGGGGTCATTCAGTTTGAAAG	4.49	5.96	6.84	5.84	8.33	5.76	4.21	3.57	4.04	4.91	4.15	2.98	5.04	3.9	3.17	6.54
TCGAGTAGCTTACGGGGGCATTCAGGGATGAAGA	1.25	2.26	0.346	2.21	1.09	1.47	-0.926	0.94	0.903	1.03	0.544	1.14	1.12	3.35	0.239	2.71
CTATGTAGATTAAGGGGGTCATTCAGTTTGAAAG	3.6	4.97	4.49	5.56	10.4	5.56	3.01	3.42	3.68	4.14	2.94	2.82	5.19	3.74	2.37	5.58

From the supplement of paper PMC6555819
